The entries come from a sample that favours hits as a whole.
CHX counter: affects cycloheximide protein synthesis inhibition readout, counter-screen. cell reporter, cycloheximide protein synthesis inhibition counterscreen. max response, %. actives 12% (n = 300,000); in the data active = max response mostly above about 13%, no sharp cut-off; inactive = mostly below about 14%; also: read at 38.3 µM for the half of the compounds with a filed dose; 0% is about no effect
LmPK inh: LmPK (Leishmania mexicana) enzyme inhibition. actives 0.37% (n = 290,000). purified LmPK, Kinase-Glo ATP luminescence, 1 h. AID 1721. Potency, µM (series often up to 57.5 µM), for inactives: at the top dose activity change, negative = inhibition, usual class: inhibitors; also: potency is read from the fitted curve at half-maximal effect; % is scaled to controls: 0 for no effect and ±100 for the full control effect
Target sequence (Q27686 whole entry, looked up): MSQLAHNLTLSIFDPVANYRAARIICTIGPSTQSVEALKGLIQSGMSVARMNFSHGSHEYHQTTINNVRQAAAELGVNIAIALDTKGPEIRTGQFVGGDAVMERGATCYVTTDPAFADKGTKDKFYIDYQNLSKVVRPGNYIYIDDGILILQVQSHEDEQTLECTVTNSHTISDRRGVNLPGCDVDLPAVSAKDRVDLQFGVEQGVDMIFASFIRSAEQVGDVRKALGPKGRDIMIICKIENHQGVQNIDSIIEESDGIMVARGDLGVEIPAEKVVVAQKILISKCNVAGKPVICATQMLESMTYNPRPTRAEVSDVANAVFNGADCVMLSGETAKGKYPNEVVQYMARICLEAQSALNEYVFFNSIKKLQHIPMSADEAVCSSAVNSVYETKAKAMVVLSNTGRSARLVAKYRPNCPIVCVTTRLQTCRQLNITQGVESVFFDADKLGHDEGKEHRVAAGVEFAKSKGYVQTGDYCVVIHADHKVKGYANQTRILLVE
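qHTS format; LmPK 0.1 nM; substrates PEP 0.5 mM and ADP 0.1 mM. One-hour room-temperature incubation, then coupled luciferase luminescence; 0.5 nM enzyme wells mark activation.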
TbPYK inhibitor: blocks Trypanosoma brucei pyruvate kinase. Q57TT1. TbPYK enzyme, Kinase-Glo Plus ATP luminescence, 45 min. Potency, µM (top dose mostly 76.8 µM), without a hit: top-dose activity, negative = inhibition, usual class: inhibitors. actives 0.12% (n = 410,000); also: potency is read from the fitted curve at half-maximal effect; % is scaled to controls: 0 for no effect and ±100 for the full control effect; nearly all actives have a fitted effect of over 50% in size
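Luminescence from Kinase-Glo Plus, added after a 45-minute room-temperature reaction, served as the end-point read-out. The enzyme and substrate were preincubated with compound before ADP (130 uM final) initiated turnover. Concentration-effect curves came from normalized qHTS data.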
Giardia FBPA inh: inhibitors of Giardia lamblia fructose-1,6-bisphosphate aldolase; actives 0.71% (n = 290,000); Potency, µM (titrated, usually from 59.6 µM), for inactives: top-dose activity, negative = inhibition, usual class: inhibitors; AID 2451; purified Giardia FBPA; A8B2U2; also: potency is read from the fitted curve at half-maximal effect; % is scaled to controls: 0 for no effect and ±100 for the full control effect; nearly all actives have a fitted effect of over 55% in size
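40 nM FBPA preincubated 10 min at RT with compound (up to 57.5 uM final), then substrate plus GAPDH/TPI/NAD/arsenate coupling and diaphorase/resazurin added. Fluorescence read after 20 min at RT, 525/598 nm.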
RE007 growth inh: less growth of the S. pombe RE007 Vpr strain; S. pombe RE007 Vpr strain, BacTiter-Glo ATP luminescence, 24 h; Potency, µM (series often up to 92.2 µM), without a hit: top-dose activity change, negative = less growth, most hits filed as inhibitors; actives 0.21% (n = 360,000); AID 651644; active = well fitted falling curve with a large enough effect; inconclusive = small, poorly fitted or top-dose-only effect; inactive = no such curve, though single readings can be large or run the other way; also: potency is read from the fitted curve at half-maximal effect; % is scaled to controls: 0 for no effect and ±100 for the full control effect; nearly all actives have a fitted effect of over 50% in size
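Fission yeast RE007 carrying one integrated HIV-1 vpr copy, seeded at OD 0.01 in PMG+AL medium with 23 nL pinned compound. Grown 24 h at 30 degrees; viability read by BacTiter-Glo luminescence after 5 min.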
Shiga inhibitor: blocks Shiga toxin action in Vero cells. actives 9.2% (n = 290,000). inhibition, % at 38.7 µM. Vero cells, Shiga toxin protein synthesis inhibition reporter; in the data active = inhibition mostly above about 28%, no sharp cut-off; inactive = mostly below about 43%; also: 0% is about no effect
Active calls of the source: *; ? = inconclusive; nt = no result shown; [ ] = remark or other dose. Unless noted, calls follow the shape of the dose curve; as a rule, active = well fitted curve in the direction sought with a large enough effect; inconclusive = small, poorly fitted or top-dose-only effect, or another doubt; inactive = no such curve, though single readings can be large; an effect the other way counts as inactive or inconclusive.

SMILES	CHX counter	LmPK inh	TbPYK inhibitor	Giardia FBPA inh	RE007 growth inh	Shiga inhibitor
CCOC(=O)c1c[nH]n(-c2ccccc2)c1=O	20	1%	-3%	-22%	10%	30*
O=C1c2cccc(OCC(=O)N3N=C(c4cccs4)CC3c3ccc(F)cc3)c2CCN1Cc1cccnc1 (stereo unspecified)	-5	1%	-2%	9%	-3%	-27
c1ccc(Nc2nc3ccccc3n3nnnc23)cc1	45*	-1%	-3%	4%	-3%	56*
O=C(COC(=O)c1ccc[n+]([O-])c1)Nc1ccc(Cl)cc1[N+](=O)[O-]	nt	nt	-5%	nt	6%	nt
O=C1c2ccccc2C(=O)C1c1ccc(O)cc1	28*	2%	-21%	4%	-26%	70*
Cc1cc(C(=O)CN2C(=O)NC3(CCCC3)C2=O)c(C)n1-c1ccc2c(c1)OCO2	1	0%	0%	-1%	4%	-3
CCc1ccccc1Nc1nn2c(=O)c3ccc(C(=O)NC4CCCCC4)cc3nc2s1	nt	nt	3%	nt	nt	nt
COc1ccc(S(=O)(=O)N2CCC(C(=O)NCc3cccnc3)CC2)cc1OC	2	-3%	4%	-1%	-1%	-10
Cc1ccc(CNC(=O)C2(S(=O)(=O)c3ccccc3)CC=CC2)cc1	41*	-7%	-3%	2%	-5%	44*
COc1ccc(-c2noc(CSc3nc(N)cc(=O)[nH]3)n2)cc1	8.0*	-1%	-11%	1%	-3%	33
O=C1NC(=O)C(Cc2ccc(OCCN3COc4ccccc4C3=O)cc2)S1 (stereo unspecified)	25*	nt	nt	21%	nt	9
c1ccc(-c2csc(-n3cccn3)n2)cc1	51*	-1%	-4%	0%	1%	46
CCc1nnc2c3ccccc3nc(N3CCN(c4cc(Cl)ccc4C)CC3)n12	nt	nt	1%	nt	nt	nt
CCOC(=O)c1c(NC(=O)COC(=O)c2cc(OC)c(OC)cc2[N+](=O)[O-])sc(C)c1C	-3	-3%	-3%	-1%	10%	-8
S=c1[nH]c(-c2ccccc2)cn1/N=C/c1cccnc1	8	3.5µM*	?	-11%	20%	-6
O=C(Nc1nc(-c2cccs2)cs1)c1cc2ccccc2oc1=O	1	2%	nt	2%	nt	8
c1csc(-c2nc3ccccc3[nH]2)c1	36*	?	1%	-7%	-8%	65*
O=C(COc1ccc(Br)cc1CO)Nc1ccccc1F	29*	-3%	-2%	5%	12%	77*
Cc1ccc(-c2nnc(Nc3ccc(O)cc3)c3ccccc23)cc1S(=O)(=O)NCC1CCCO1 (stereo unspecified)	nt	nt	1%	nt	nt	nt
CCOC(=O)c1ccc(N=c2ssnc2Cl)cc1	23*	-12%	35µM*	?	?	53*
CSc1nnc(-c2cccc(NC(=S)NN)c2)o1	6	1%	-1%	-10%	4%	-1
CCc1ccc(Nc2n[n+](-c3ccccc3)c(-c3cc(OC)c(OC)cc3Br)s2)cc1	2	2%	10%	-6%	69%	-9
O=C(NCc1nc2ccccc2[nH]1)C1=C[C@H](C2CCCCC2)C[C@H](OCc2ccc(CO)cc2)O1	5	3%	1%	0%	9%	-6
CNS(=O)(=O)c1ccc2nc(NC(=O)c3ccc(N4C(=O)CCC4=O)cc3)sc2c1	-4	?	?	-14%	-2%	-1
O=C(Nc1ccc2[nH]ncc2c1)c1ccccc1Cl	16*	-1%	-1%	-8%	-9%	22
SMILES	CHX counter	LmPK inh	TbPYK inhibitor	Giardia FBPA inh	RE007 growth inh	Shiga inhibitor
C=CCN1C(=O)S/C(=C/c2ccsc2)C1=O	37*	0%	-5%	0%	-18%	62*
C=CC(=O)Nc1cccc(Nc2nc(N[C@H]3CC[C@H](N(C)C)CC3)nc3c2ncn3C(C)C)c1	nt	nt	-5%	nt	-18%	nt
COC(=O)NC(/C(C(=O)OC)=C(\C)NCc1ccccc1)c1ccco1 (stereo unspecified)	nt	nt	nt	0%[12.9 µM]	nt	nt
COc1ccc(OCc2cc(C(=O)N(C)Cc3nnc(C)o3)no2)c(Cl)c1	29*	1%	5%	-2%	8%	111*
CCC(=O)Nc1ccc(-c2csc(C)n2)cc1	23*	-6%	-10%	-1%	-17%	31
COc1cc(C(=O)Oc2cccc(C=O)c2)cc(OC)c1OC	-1	4%	-1%	4%	-4%	3
CC1CN(C(=O)CSc2nc(-c3ccc(F)cc3)cs2)CC(C)O1 (stereo unspecified)	-2	-2%	2%	0%	19%	-10
CCOc1ccc(CN(C)CC(=O)NCc2ccccc2)cc1	3	2%	3%	6%	7%	-7
Clc1ccc(-c2csc(N3CCSCC3)n2)cc1	35*	0%	-1%	2%	-9%	114*
CCOc1ccc2nc(NC(=O)c3ccoc3C)sc2c1	24*	13µM*	?	-17%	10µM*	42
Cc1cccc(OC(=O)c2ccc3c(=O)n4c(nc3c2)CCC4)c1	nt	nt	-7%	nt	-15%	nt
COc1ccc(-c2nc(=S)[nH][nH]2)cc1	13*	-1%	?	-10%	9%	108*
COc1cc(OC)c(NC(=O)CSc2nc3ccncc3[nH]2)cc1Cl	nt	nt	-3%	nt	nt	nt
O=C(N/N=C/c1ccc(N2CCOCC2)o1)c1cccc(F)c1	34*	-14%	?	-28%	16%	85*
CCOc1cccc(-c2cc(NCCc3ccccn3)n3nccc3n2)c1	nt	nt	5%	nt	10%	nt
Clc1cccc(-n2ncc3c(Nc4ccc5c(c4)OCCO5)ncnc32)c1	nt	nt	4%	nt	nt	nt
COc1ccccc1NC(=O)c1ccccc1-c1nc(-c2ccccc2OC)no1	21*	-11%	-3%	4%	-19%	24
O=C(NCCc1cccs1)c1ccc(Cl)c(Cl)c1	44*	-3%	0%	-2%	23%	72*
Nc1ccc(N)cc1	35*	nt	8%	?	nt	95*
CS(=O)(=O)c1ccc2nc(NC(=O)CCNC(=O)c3ccc(Cl)cc3)sc2c1	nt	nt	0%	nt	1%	nt
Cc1cc(C(=O)OCC(=O)Nc2ccc(F)cc2F)c(C)o1	17*	-2%	4%	7%	-7%	14
CCCCCCC(=O)N(O)C1CC(=O)N(c2ccc(C)cc2)C1=O (stereo unspecified)	13	-1%	nt	-7%	0%[3.69 µM]	9

Screening results from PubChem.
